This note sets out measurements from PubChem BioAssay.

Experiment [1] can be described thus: resazurin metabolic signal in HepG2 cells – cell-based, resazurin fluorescence, 24 h, PK04 Diversity Set, profiling panel (AID 1172). Note: test concentration not given here. To be noted: HepG2 viability, higher = more signal.
The nature of experiment [2]: budding yeast growth changes without added modifier – OD600, strain BY4716, 24 h, basal condition, primary screen (AID 1173). To be noted: S. cerevisiae BY4716 growth, OD600, 24 h; higher = more signal, called active from +8 up or from −8 down.
Experiment [3] is described as follows: viability profiling in MM1S myeloma cells – cell-based, resazurin fluorescence, basal, 24 h, PK04 Diversity Set, profiling panel (AID 1174).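 Note: MM1S multiple myeloma cell line; test concentration not given here.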 To be noted: higher = more signal, called active from +8 up or from −8 down. (In general: Alamar Blue is a resazurin reagent that responds to reducing activity.)
In experiment [4] the target is Dihydroorotate dehydrogenase (quinone), mitochondrial (Plasmodium falciparum (isolate 3D7)) (UniProt Q08210). As to the kind of experiment: inhibition of P. falciparum DHODH – biochemical, C-terminal His tag, absorbance 600 nm, primary screen (AID 1175).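 Note: recombinant parasite enzyme with a five histidine tag at its C terminus; test concentration not given here.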 To be noted: PfDHODH enzyme, DCIP absorbance 600 nm; higher = more signal, called active from +8 up or from −8 down.

Experiment [5] in a line: inhibition of PAO1 biofilm formation – strain PAO1, LB-PBS medium, absorbance 600 nm, primary screen (AID 1176). Note: test concentration not given here. The settings on record: P. aeruginosa PAO1 growth/biofilm, A600, 12 h; higher = more signal.
Experiment [6] in a line: growth modulation of vineyard yeast isolate – strain RM11-1a, OD600, basal, 24 h, primary screen (AID 1177).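 Note: cultures grown under basal conditions with no added stressor; test concentration not given here.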 To be noted: S. cerevisiae RM11-1a growth, OD600, 24 h; higher = more signal, called active from +8 up or from −8 down.
Experiment [7] in a line: growth of efflux-deficient E. coli DRC39 – strain DRC39, OD650, 24 h, E. coli filamentation inducers, primary screen (AID 1178).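 Note: growth measured as culture turbidity by optical density at 650 nm; test concentration not given here.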 The settings on record: E. coli DRC39 acrAB, higher = more signal, called active from +8 up or from −8 down.
Experiment [8] is described as follows: growth of efflux-deficient E. coli DRC39 – strain DRC39, OD650, 48 h, E. coli filamentation inducers, primary screen (AID 1179).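 Note: screen aims at cell division blockers that make cells filament.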 To be noted: E. coli DRC39 delta-acrAB growth, higher = more signal, called active from +8 up or from −8 down.
Experiment [9] is described as follows: viability profiling in RPMI8226 myeloma cells – cell-based, resazurin fluorescence, basal, 24 h, PK04 Diversity Set, profiling panel (AID 1180).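 Note: RPMI8826 multiple myeloma cell line at 5000 cells per well; test concentration not given here.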 The settings on record: higher = more signal.
Experiment [10] addresses E3 ubiquitin-protein ligase XIAP (Homo sapiens) (UniProt P98170). The experiment can be described thus: small molecules binding XIAP protein – biophysical, small-molecule microarray, fluorescence 635 nm, primary screen (AID 1181).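 Note: score merges 667 nm emission and signal to noise over triplicate slides.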 The settings on record: higher = more signal.

Structures are written as SMILES. The source made the active and inactive calls. Unless noted, the rule behind the calls is not given here.

Chain of E3 ubiquitin-protein ligase XIAP (Homo sapiens) (P98170 whole entry, looked up): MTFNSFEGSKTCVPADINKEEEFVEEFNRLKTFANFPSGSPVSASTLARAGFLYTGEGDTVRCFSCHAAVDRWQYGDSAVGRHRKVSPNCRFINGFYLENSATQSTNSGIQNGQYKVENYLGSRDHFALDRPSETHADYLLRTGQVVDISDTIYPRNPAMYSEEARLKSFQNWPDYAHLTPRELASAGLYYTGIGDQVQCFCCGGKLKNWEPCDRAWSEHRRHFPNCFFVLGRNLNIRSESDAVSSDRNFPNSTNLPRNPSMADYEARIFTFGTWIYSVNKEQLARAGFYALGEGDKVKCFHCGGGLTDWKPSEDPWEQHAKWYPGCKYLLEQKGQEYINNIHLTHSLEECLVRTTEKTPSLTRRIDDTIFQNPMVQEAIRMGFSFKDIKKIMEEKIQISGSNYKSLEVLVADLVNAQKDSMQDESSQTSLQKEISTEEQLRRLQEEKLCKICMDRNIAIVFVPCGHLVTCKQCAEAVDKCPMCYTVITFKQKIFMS
Chain of Dihydroorotate dehydrogenase (quinone), mitochondrial (Plasmodium falciparum (isolate 3D7)) (Q08210 whole entry, looked up): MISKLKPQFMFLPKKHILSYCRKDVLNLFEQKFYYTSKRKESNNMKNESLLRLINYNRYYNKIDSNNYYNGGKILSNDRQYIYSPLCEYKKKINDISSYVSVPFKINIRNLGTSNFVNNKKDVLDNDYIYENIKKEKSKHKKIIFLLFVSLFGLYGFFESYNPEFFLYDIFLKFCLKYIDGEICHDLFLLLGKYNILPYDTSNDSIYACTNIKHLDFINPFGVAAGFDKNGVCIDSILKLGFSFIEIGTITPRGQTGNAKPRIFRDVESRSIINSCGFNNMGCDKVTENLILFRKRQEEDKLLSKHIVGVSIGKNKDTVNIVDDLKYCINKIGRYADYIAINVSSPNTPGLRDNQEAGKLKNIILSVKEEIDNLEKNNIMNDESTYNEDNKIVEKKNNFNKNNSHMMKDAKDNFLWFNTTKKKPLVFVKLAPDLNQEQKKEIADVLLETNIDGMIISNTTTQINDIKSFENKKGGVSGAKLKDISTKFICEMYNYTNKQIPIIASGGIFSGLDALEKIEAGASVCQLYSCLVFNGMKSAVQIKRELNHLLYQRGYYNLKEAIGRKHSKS

For `CC(C)CNC(=O)[C@@H]1c2ccccc2C(=O)N(C2Cc3ccccc3C2)[C@H]1c1ccc(CO)cc1`, the z-score was 0.98 in experiment [1]; -0.283 (inactive) in [2]; 0.76 (inactive) in experiment [3]; 0.444 (inactive) in experiment [5]; -1.09 (inactive) in [6]; 0.725 (inactive) in [7]. The z-score in [8] was 1.03 (inactive); in [9], 1.4. Besides, the composite z-score in experiment [4] is -0.417 (inactive); in [10], -0.109.
For the compound `CCOC(=O)C[C@H]1[C@H](OC(=O)c2ccc(C(=O)c3ccccc3)cc2)[C@@H](NC(=O)c2ccc3ccccc3c2)c2cc(OCCCO)ccc2N1C(=O)c1ccc2ccccc2n1`, the z-score in experiment [1] is 0.213; in [2] it was -0.628 (inactive); in experiment [3], 0.64 (inactive); in experiment [5], -0.595 (inactive); in experiment [6] it was 0.351 (inactive); in experiment [7], 0.571 (inactive). Also, the figures for the z-score in [8] and in [9] were 0.534 (inactive) and 0.395, respectively. For the same compound, the composite z-score in experiment [4] was 0.824 (inactive); in experiment [10] it was -0.0726.
Regarding `COC(=O)c1ccc([C@H](NC(=O)c2ccccc2)[C@]2(C)C[C@H]2C2CCCCC2)cc1`, the z-score in [1] was 0.38; in [2], 1.28 (inactive); in experiment [3] it was 0.713 (inactive); in experiment [5] it was 0.371 (inactive); in experiment [6], 0.832 (inactive); in [7], -1 (inactive). The z-score is -0.768 (inactive) in experiment [8] and 0.293 in [9]. The composite z-score in [4] was -0.256 (inactive); in [10] it was -0.127.
As to `CCCCC(O)C1C=CC2C(=O)N(C)C(=O)C2N1Nc1ccccc1` (stereo not given), the z-score in [1] is -1.63; in experiment [2], 0.216 (inactive); in experiment [3] it was -1.39 (inactive); in experiment [5] it was 1.22 (inactive); in experiment [6], 1.53 (inactive); in experiment [7], -0.867 (inactive). For the same compound, the values for the z-score in experiment [8] and in [9] were -0.618 (inactive) and -1.5, respectively. Further, the composite z-score in experiment [4] was 0.957 (inactive); in [10], 0.0742.
As to `O=C1N(Cc2ccccc2)c2ccccc2[C@H]2OC(c3ccc(OCCCO)cc3)=N[C@@]12Cc1ccccc1`, the z-score was -1.46 in experiment [1]; -0.084 (inactive) in [2]; -3.4 (inactive) in [3]; 0.565 (inactive) in experiment [5]; 2.15 (inactive) in experiment [6]; 0.383 (inactive) in [7]. The z-score in experiment [8] is -0.362 (inactive); in experiment [9], -3.36. In addition, the values for the composite z-score in experiment [4] and in experiment [10] were 0.983 (inactive) and 0.0297, respectively.
For the compound `COc1cc(OC)c(C(O)C2C=CC3C(=O)N(c4ccccc4)C(=O)C3N2Nc2ccccc2F)cc1Br` (stereo not given), the z-score is -0.384 in experiment [1]; -1.22 (inactive) in experiment [2]; -0.898 (inactive) in experiment [3]; 1.32 (inactive) in [5]; 0.298 (inactive) in experiment [6]; -0.529 (inactive) in [7]. Further, the z-score in [8] was -0.595 (inactive); in experiment [9] it was -2.08. For the same compound, the composite z-score was -0.92 (inactive) in experiment [4] and 0.0245 in [10].
Take `C=CCNC(=O)[C@@H]1[C@H]2C(=O)O[C@H](c3ccccc3)[C@H](c3ccccc3)N2[C@H](c2ccc(O)cc2)[C@@]12C(=O)Nc1ccc(C#CC3(O)CCCCCC3)cc12`: the z-score in experiment [1] is -0.285; in experiment [2] it was 0.0504 (inactive); in experiment [3] it was -0.205 (inactive); in [5], 0.498 (inactive); in experiment [6] it was 0.117 (inactive); in experiment [7], 0.6 (inactive). For the same compound, the values for the z-score in experiment [8] and in [9] were 0.0092 (inactive) and -1.57, respectively. The results for the composite z-score in experiment [4] and in experiment [10] were 0.0708 (inactive) and -0.154, respectively.
For the compound `C=CC[C@]1(C(=O)OC)N=C(c2ccc(OCCCO)cc2)O[C@H]1c1ccccc1N=[N+]=[N-]`, the z-score in experiment [1] was -0.344; in experiment [2], -0.352 (inactive); in experiment [3] it was -0.455 (inactive); in experiment [5], 0.935 (inactive); in experiment [6], 1.6 (inactive); in [7], 0.0005 (inactive). Further, the z-score is -1.12 (inactive) in experiment [8] and -0.406 in experiment [9]. Further, the values for the composite z-score in experiment [4] and in experiment [10] were 0.823 (inactive) and 0.509, respectively.
In the case of `CCCC=C(CCC)[C@@H](NC(=O)c1ccco1)c1ccc(C(=O)OC)cc1`, the z-score is 3.5 in experiment [1]; 1.39 (inactive) in experiment [2]; 1.12 (inactive) in experiment [3]; -0.387 (inactive) in experiment [5]; 1.67 (inactive) in experiment [6]; -0.422 (inactive) in experiment [7]. Moreover, the z-score in experiment [8] is -0.245 (inactive); in [9], -2.8. In addition, the composite z-score is -0.0216 (inactive) in experiment [4] and 0.251 in [10].
Consider `CCOC(=O)C1=CC[C@@H](c2ccc(F)cc2)N(S(=O)(=O)c2ccc(C)cc2)[C@H]1c1ccc([N+](=O)[O-])cc1`, for which the z-score is 1.09 in experiment [1]; 1.18 (inactive) in [2]; 0.0003 (inactive) in experiment [3]; 0.0362 (inactive) in experiment [5]; 0.248 (inactive) in experiment [6]; 0.253 (inactive) in [7]. Besides, the z-score was 0.321 (inactive) in experiment [8] and -0.678 in [9]. In addition, the composite z-score in experiment [4] was -0.554 (inactive); in [10], 0.0077.
With `CCCCC(=C=CC[C@@H](O)c1cccc(OCCO)c1)C[C@@H](O)COCc1ccccc1`, the z-score was 0.161 in experiment [1]; -2.28 (inactive) in experiment [2]; -0.164 (inactive) in experiment [3]; 0.212 (inactive) in experiment [5]; -2.76 (inactive) in experiment [6]; 0.812 (inactive) in experiment [7]. The values for the z-score in experiment [8] and in experiment [9] were 0.577 (inactive) and 0.528, respectively. Besides, the composite z-score is -2.23 (inactive) in [4] and -0.0561 in experiment [10].
As to `CC=CC(O)C1C=CC2C(=O)N(C)C(=O)C2N1NC(=O)OC(C)(C)C` (stereo not given), the z-score in [1] is -1; in experiment [2], 0.906 (inactive); in experiment [3], -0.524 (inactive); in [5] it was -0.0625 (inactive); in experiment [6] it was -0.243 (inactive); in experiment [7] it was -0.447 (inactive). Besides, the z-score is -0.504 (inactive) in [8] and -0.939 in [9]. Also, the composite z-score in [4] was -0.0735 (inactive); in experiment [10] it was 0.0621.
Regarding `Cc1c(NC(=O)/C(C#N)=C/c2ccc(Cl)cc2)c(=O)n(-c2ccccc2)n1C`, the z-score in [1] is 0.244; in [2], -0.429 (inactive); in [3] it was 0.103 (inactive); in experiment [5] it was 0.888 (inactive); in [6], -0.704 (inactive); in experiment [7] it was 1.43 (inactive). Further, the z-score in experiment [8] is 1.5 (inactive); in [9] it was -0.345. The composite z-score is -2.14 (inactive) in [4] and -0.0871 in experiment [10].
